The results in this text go back to PubChem BioAssay AID504408 (Broad Institute, 2011).

Screen size: about 300,000 compounds; about 5,200 (1.7%) were called active. This is one part of a sample in which actives are shown more often than they occur. A number with no mark means an inactive call.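 Rule for the calls: active = mean replicate activation of at least 50% with a set share of replicates each reaching 50%; inconclusive = only one of those two conditions met; inactive = mean below 50% and too few replicates reaching it.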

The nature of the experiment: HSF-1 activators, primary screen, NIH3T3-HGL cells, MG132 stress, luminescence, single point (AID 504408).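 Note: 0% = median of the neutral control wells and 100% = twice that signal.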 The settings on record: NIH3T3-HGL HSF-1 luciferase reporter, MG132, 8 h; at 9 µM; stronger effect = higher value; 100% = twice DMSO control signal. (In general: Reporter assays use an easily measured gene product as a stand-in for the process of interest.)
As for `S=C(NCc1ccc(Cl)cc1)NC1CCCCC1`, the activation is 18.1%.
The value for `CCOc1ccc(C(C)=O)cc1COC(=O)CN1C(=O)NC2(CCCC2)C1=O` was -13.7%; that for `COc1ccc(/C=C(\C#N)c2c[nH]c3ccccc23)cc1` was 69.3% (active); that for `O=C(NCCC1CCCCN1S(=O)(=O)c1ccc(Cl)cc1)C(=O)NCc1ccco1` (stereo unspecified) was 22.8%.
The value for `CCCCOc1ccc(-c2ncc(C(=O)OCC)c(N)n2)cc1` was 23.3%; that for `C=CCOc1ccc(/C=C/C(=O)OCC(=O)NCC2CCCO2)cc1` (stereo unspecified) was -21.7%; that for `CCNc1nc(-c2cc3ccccc3o2)cs1` was 25.2%.
The value for `CCC(CC)NC(=O)CSc1nnc(-c2c[nH]c3ccccc23)o1` was 12.5%; that for `O=C(NCCNc1ccccc1[N+](=O)[O-])c1ccccc1F` was 55.9% (active).
Consider `CCOc1ccccc1Nc1ccc2nonc2c1[N+](=O)[O-]`, for which the activation is -13.1%.
The value for `O=C(COC(=O)/C=C/c1nc2ccccc2s1)Nc1ccccc1Oc1ccccc1` was 54.4% (active).
The value for `O=C(OCC(=O)N1CCCC1=O)c1cc(S(=O)(=O)N2CCOCC2)ccc1Cl` was -4.42%.
`CCOc1ccc2ccccc2c1/C=N/NC(=O)c1c(C)cc(C)[nH]c1=O`: the activation is 23.9%.
The value for `CCOC(=O)C1=C(c2ccccc2)NC(=O)NC1c1cc(OCC)c(O)c([N+](=O)[O-])c1` (stereo unspecified) was 29.6%; that for `O=C(c1cc(-c2ccco2)nc2ccccc12)N(Cc1nnc(-c2ccc(Cl)cc2)o1)C1CC1` was 16.1%; that for `COc1ccc(-c2cc(C(F)(F)F)nc(SCC(=O)Nc3ccc4c(c3)OCO4)n2)cc1OC` was 12.6%.
The value for `CC1CN(C(=O)c2cc(COc3c(F)cccc3F)on2)CCN1C` (stereo unspecified) was 52.1% (active).
The figure for `COc1cccc(COC(=O)C2CCN(S(=O)(=O)c3cccs3)CC2)c1OC` is 1.63%; for `Cn1c2ccccc2c(=O)c2c(=O)n(Cc3ccco3)c(COc3ccccc3)nc21` it is 17.1%; for `CCCCn1c(N)c(N(CC)C(=O)c2ccc(N(C)S(=O)(=O)c3ccc(C)cc3)cc2)c(=O)[nH]c1=O` it is -9.17%.
Consider `COC(=O)c1sccc1NC(=O)c1ccc(Cl)cc1`, for which the activation is 12.5%.
The value for `O=C(Oc1ccc(-c2nnco2)cc1)c1ccc(F)c(S(=O)(=O)N2CCOCC2)c1` was 12.4%; that for `CC(C)OC(=O)c1ccc(COc2ccc3ccc(=O)oc3c2)o1` was 65.7% (active); that for `COc1ccc(/C=C(/NC(=O)c2ccc(C)cc2)c2nc3ccccc3[nH]2)cc1OC` was -0.506%.
The value for `COc1cc2c(cc1OC)C(C)N(S(=O)(=O)c1cnc(Cl)c(Cl)c1)CC2` (stereo unspecified) was 227% (active); that for `O=C(CNC(=O)c1ccccc1Br)NCCSc1ccc(Br)cc1` was 8.99%.
Consider `COC(=O)N/N=C/c1c[n+]([O-])c2ccccc2[n+]1[O-]`, for which the activation was 0.846%.
Turning to `c1cnc(N2CCN(c3ccc4ccccc4n3)CC2)nc1`, the activation was 53.3% (active).
The figure for `Cc1c(NC(=O)C(C)OC(=O)c2c3c(nc4ccccc24)CCC(C)C3)c(=O)n(-c2ccccc2)n1C` (stereo unspecified) is -5.9%; for `O=C(Nc1ccccc1)c1ccc2c(c1)OCCCO2` it is 12.7%; for `NC(=O)c1ccsc1NC(=O)c1ccco1` it is 26.5%.
The figure for `Oc1ccccc1C1=NN(c2ccccc2)C(c2ccccc2)C1` (stereo unspecified) is 0.471%; for `CC(=O)c1c(C)[nH]c(C(=O)COC(=O)CCOc2ccc(C)cc2)c1C` it is -0.193%; for `Cc1ccc(S(=O)(=O)N(C)c2ccc(OCC(=O)OCC(=O)N(CC#N)c3ccccc3)cc2)cc1` it is 7.96%.
The figure for `Cn1nc(C(F)(F)F)cc1-c1ccc(/C=C(\C#N)C(=O)c2cccc(C(F)(F)F)c2)s1` is 65.6% (active); for `O=C1Oc2ccccc2C(=O)/C1=C/c1ccccc1O` it is -36.2%.
For the molecule `CCCCOc1ccc(CSC(=N)N)cc1[N+](=O)[O-]`, the activation was -29.6%.
The value for `CC(OC(=O)CNC(=O)c1cccc(F)c1)C(=O)NC1CCCCC1C` (stereo unspecified) was -3.7%; that for `COc1ccc(CNC(=O)C2CCCC2)cc1` was -6.99%; that for `O=C(Nc1ccc(Cl)cn1)c1ccc2c(c1)OCCO2` was 9.46%.
The value for `COc1ccc(S(=O)(=O)NCCCc2ccccc2)cc1` was -30.2%; that for `Clc1ccc(-c2csc(-c3ccncc3)n2)cc1` was 58% (active); that for `O=C(NC1CCCCCC1)c1cccnc1Sc1ccc(Cl)cc1` was -8.73%.
The figure for `COc1ccc2oc(=O)c(C(=O)N3CCCC3)cc2c1` is 6.28%.
As for `COc1ccccc1NC(=O)CCCc1c[nH]c2ccccc12`, the activation was -2.42%.
The figure for `CCc1cccc(C)c1NC(=O)COC(=O)CC1CCCC1` is 4.54%; for `N=c1oc2ccccc2cc1C(=O)N/N=C/c1ccccc1` it is 22.1%; for `Cc1cc(C)c(-c2csc(NC(=O)CCCc3nc4ccccc4c(=O)[nH]3)n2)c(C)c1` it is -6.87%.
Regarding `COc1ccccc1N1N=C(c2cccs2)CC1c1ccccc1` (stereo unspecified), the activation was 9.62%.
The figure for `Oc1ccc(CN2CCN(c3ncccn3)CC2)cc1` is 7.28%.
The figure for `Cc1nc(-c2ccc(Cl)cc2)sc1C(=O)CBr` is 75.1% (active); for `COC(=O)CSc1nc(C)c2ccc(OC)cc2n1` it is 17.7%; for `COc1ccc(-c2cc(C(F)(F)F)nc(S(C)(=O)=O)n2)cc1OC` it is 236% (active).
The figure for `Cc1ccc(NC(=O)c2cccs2)cc1S(=O)(=O)N(C)C` is -11.9%.
Consider `CC(Oc1ccc(Br)cc1)C(=O)NCC(c1ccco1)N1CCCCC1` (stereo unspecified), for which the activation is 12.7%.
`Cc1nn(C)cc1/C=N/NC(=O)c1sc2ccccc2c1Cl`: the activation was 3.1%.
